Screen size: about 410,000 compounds; about 850 (0.21%) were called active. A call without a number means that no potency is given here. Roughly 2% stayed inconclusive and do not appear here. Calls come from the whole dose curve; as a rule, active = well fitted inhibition curve with a large enough effect; inconclusive = small, poorly fitted or top-dose-only effect, or another doubt; inactive = no such curve, though single readings can be large or run the other way. Many of the other results were omitted from the sample, so actives are more common in it than they were.
Potency is the fitted concentration of half-maximal effect.

In the assay the target is Glutaminase kidney isoform, mitochondrial (Homo sapiens) (UniProt O94925). The assay is described as follows: qHTS for Inhibitors of Glutaminase (GLS). The conditions noted are these: GLS enzymatic activity, qHTS titration; series mostly up to 45.5 µM. In a few lines: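 hKGA; 45 mM KH2PO4 pH 8.2 + 0.02% Tween-20; cpd via pin tool; 1 mM Gln soln; GluOx/HRP/Amplex Red; RT 30 min; fluor. t0 & final.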
Glutaminase kidney isoform, mitochondrial (Homo sapiens), sequence (O94925 whole entry, looked up, canonical isoform): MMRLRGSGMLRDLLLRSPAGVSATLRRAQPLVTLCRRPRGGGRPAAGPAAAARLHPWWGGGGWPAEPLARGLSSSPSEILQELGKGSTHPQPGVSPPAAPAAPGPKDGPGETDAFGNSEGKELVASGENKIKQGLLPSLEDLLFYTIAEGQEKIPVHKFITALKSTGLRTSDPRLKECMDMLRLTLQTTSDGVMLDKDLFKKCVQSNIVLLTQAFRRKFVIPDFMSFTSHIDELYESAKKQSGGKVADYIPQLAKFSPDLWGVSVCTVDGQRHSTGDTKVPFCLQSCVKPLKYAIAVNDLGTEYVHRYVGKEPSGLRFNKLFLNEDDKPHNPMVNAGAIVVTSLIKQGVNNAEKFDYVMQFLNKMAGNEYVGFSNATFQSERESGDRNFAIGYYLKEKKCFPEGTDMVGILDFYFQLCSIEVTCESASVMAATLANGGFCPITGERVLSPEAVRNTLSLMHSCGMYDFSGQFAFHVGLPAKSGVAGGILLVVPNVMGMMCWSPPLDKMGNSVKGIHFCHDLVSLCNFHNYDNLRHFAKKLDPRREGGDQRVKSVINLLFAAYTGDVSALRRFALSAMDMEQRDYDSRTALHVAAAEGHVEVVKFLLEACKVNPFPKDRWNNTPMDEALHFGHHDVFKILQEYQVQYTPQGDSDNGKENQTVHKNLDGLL
(In qHTS, concentration-response curves come from the screen itself.)
Regarding `C[C@H]1C[C@H]2[C@@H]3CCC4=CC(=O)C=C[C@]4(C)[C@@H]3C(=O)C[C@]2(C)[C@@]1(O)C(=O)CO`, the Potency result is “inactive”.

Regarding `COc1ccccc1Cn1c(=S)[nH]c2cc(C(=O)N3CCN(C)CC3)ccc2c1=O`, the Potency was 12.6 µM (active).

As for `COc1nc(NC2CCCCC2)nc(N2CCCCCC2)n1`, the Potency entry is “inactive”.

`CC(=O)O[C@]1(C(C)=O)CC[C@@H]2[C@@H]3C=C(C)C4=CC(=O)CC[C@@]4(C)[C@H]3CC[C@]21C`: the Potency result was “inactive”.

For `FC(F)(F)C1CCCN(c2nsc3ccccc23)C1` (stereo not drawn), the Potency was 7.94 µM (active).

As to `Oc1ccc(Cl)c2c1CCC2`, the Potency result is “inactive”.

`O=C(O)CC(Cc1ccccc1)C(=O)Nc1ccc([N+](=O)[O-])cc1` (stereo not drawn): the Potency result is “inactive”.

With `CC(C)c1ccc(S(=O)(=O)Nc2ccc(O)c(Sc3nc4ccccc4s3)c2)cc1`, the Potency result was “inactive”.

With `CCCC[C@H]1C(=O)N(c2ccccc2)N(c2ccc(O)cc2)C1=O`, the Potency result is “inactive”.

For `CC1(C)OC[C@@H](COC(=O)CCc2ccc(OC[C@@H](O)CNCCNC(=O)N3CCOCC3)cc2)O1`, the Potency entry was “inactive”.

Turning to `CCCOc1ccc(/C(O)=C2/C(=O)C(=O)N(CCN(C)C)C2c2ccc(OC)c(OC)c2)cc1` (stereo not drawn), the Potency entry was “inactive”.

As for `C=CC1=C(C(=O)O)N2C(=O)[C@@H](NC(=O)/C(=N\OCC(=O)O)c3csc(N)n3)[C@H]2SC1`, the Potency was 12.6 µM (active).

As to `Cc1ccc(CN2CCC(CNC(=O)c3cnn(-c4ccccc4Cl)c3C3CCN(C(=O)OC(C)(C)C)CC3)CC2)cc1`, the Potency result is “inactive”.

Take `Cc1ccc(S(=O)(=O)NC(=O)NN2C[C@H]3CCC[C@@H]3C2)cc1`: the Potency result was “inactive”.

For the molecule `CCOC(=O)c1sc(NC(=O)/C=C/c2ccc(C(C)C)cc2)c(C(=O)OCC)c1C`, the Potency entry is “inactive”.

In the case of `O=C(CCCCn1c(=O)c2ccccc2n(CC(=O)Nc2cccc(C(F)(F)F)c2)c1=O)NCc1ccc2c(c1)OCO2`, the Potency result is “inactive”.

As to `CC(=O)CC(c1ccccc1)C1C(=O)Oc2ccccc2C1=O` (stereo not drawn), the Potency result was “inactive”.

Regarding `C=C1C(=CC=C2CCC[C@]3(C)[C@@H]([C@H](C)C=C[C@H](C)C(C)C)CC[C@@H]23)C[C@@H](O)C[C@@H]1O`, the Potency result is “inactive”.

As to `CO/N=C(\C(=O)N[C@@H]1C(=O)N2C(C(=O)O)=C(Cn3nnc(C)n3)CS[C@H]12)c1csc(N)n1`, the Potency entry is “inactive”.

For `CC(O)COc1ccccc1` (stereo not drawn), the Potency result was “inactive”.

For the molecule `COc1cccc(CC(=O)N2CCCC(CCC(=O)N3CCN(c4ccccn4)CC3)C2)c1` (stereo not drawn), the Potency result was “inactive”.

With `CC(C)(O)c1ccccc1CC[C@H](SCC1(CC(=O)O)CC1)c1cccc(/C=C/c2ccc3ccc(Cl)cc3n2)c1`, the Potency entry is “inactive”.

Consider `Cc1ccc(CN2CCc3nc(N4CCN(C)CC4)ncc3C2)cc1`, for which the Potency entry is “inactive”.

In the case of `C[C@]12CC[C@@H]3c4ccc(O)cc4C[C@@H](CCCCCCCCCS(=O)CCCC(F)(F)C(F)(F)F)C3[C@@H]1CC[C@@H]2O` (stereo partly drawn), the Potency entry was “inactive”.

On to `CCCN(CC)[C@@H](CC)C(=O)Nc1c(C)cccc1C`, for which the Potency result is “inactive”.

Take `O=C(Nc1cccc(C(F)(F)F)c1)c1cc(Br)cc(Br)c1O`: the Potency result is “inactive”.

Consider `CCc1ccc(NC(=O)CN2C(=O)CCSc3ccc(S(=O)(=O)N4CCCC4)cc32)cc1`, for which the Potency result was “inactive”.

For `O=C(CCSCc1ccccc1F)N1CCN(c2ccc(Cl)cc2)CC1`, the Potency entry was “inactive”.

For the molecule `Cc1cc(C)c2c(c1)c(C)cc1nnc(SCC(=O)NCc3ccco3)n12`, the Potency result was “inactive”.

For the molecule `CCc1cc2c(cc3c(=O)n(CC(=O)N4CCN(c5cc(Cl)ccc5C)CC4)ncn32)s1`, the Potency entry was “inactive”.

For the molecule `Cc1cccc(C)c1NC(=O)NC1=CCCN1C`, the Potency entry was “inactive”.

In the case of `COc1ccc2oc(C(=O)NCC(Cc3ccccc3)N(C)C)c(C)c2c1` (stereo not drawn), the Potency result was “inactive”.

Take `Cc1cc(C)c2sc(NC(=O)c3ccc(S(=O)(=O)N4CCCC4)cc3)nc2c1`: the Potency result is “inactive”.

For the molecule `COc1ccc(N2CCN(S(=O)(=O)CCNC(=O)C(c3ccccc3)c3ccccc3)CC2)cc1`, the Potency result was “inactive”.

On to `Cc1cccc(C)c1N1CCN(S(=O)(=O)N2CCCCC2)CC1`, for which the Potency result was “inactive”.

In the case of `CN(C(=O)COC(=O)c1cc(-c2ccco2)nc2ccccc12)C1CCS(=O)(=O)C1` (stereo not drawn), the Potency was 10 µM (active).

Consider `O=S(O)CNc1ccc(S(=O)(=O)c2ccc(NCS(=O)O)cc2)cc1`, for which the Potency result was “inactive”.

For the molecule `COc1cc(C[C@H]2NCCc3cc(O)c(O)cc32)cc(OC)c1OC`, the Potency result was “inactive”.

As for `CCOC(=O)c1ccc(NC(=O)C2CCN(S(=O)(=O)c3ccc4c(c3)CCCC(=O)N4)CC2)cc1`, the Potency entry is “inactive”.

As for `COc1ccc(Cl)cc1S(=O)(=O)Nc1cccc(C(=O)O)c1`, the Potency entry is “inactive”.

`CC1(C)NC(=O)N(CC(=O)Nc2ccc(-c3ccccc3)cc2)C1=O`: the Potency entry was “inactive”.

For `COc1ccc(CCNC(=O)CCCCn2c(=O)c3ccccc3n(Cc3ccccc3)c2=O)cc1OC`, the Potency result is “inactive”.

Consider `CCN(CC)C(=O)CSc1nc2ccsc2c(=O)n1Cc1ccccc1Cl`, for which the Potency result is “inactive”.

Regarding `NC(=O)C(=O)N/N=C/c1ccc([N+](=O)[O-])o1`, the Potency entry is “inactive”.

Turning to `COc1cc(/C=C2/SC(=S)N(Cc3ccccc3)C2=O)cc(OC)c1O`, the Potency is 20 µM (active).

As for `CCCCCCCCCCCCCCCCO`, the Potency entry was “inactive”.

Regarding `CC(NC(=O)CCc1cn(Cc2ccccc2Cl)c2ccccc12)c1ccccc1` (stereo not drawn), the Potency entry was “inactive”.

On to `CCOC(=O)c1ccc(NC(=O)CCn2cnnn2)cc1`, for which the Potency entry was “inactive”.

As to `C=C(C)C(=O)Nc1cccc(C2=NOC3(C2)C[C@H](C(N)=O)N(C(=O)C(c2ccccc2)c2ccccc2)C3)c1` (stereo partly drawn), the Potency was 14.1 µM (active).

Take `CC(C)(C)c1ccc(S(=O)(=O)N2CCN(C(=O)c3cc(-c4ccc(Br)cc4)n[nH]3)CC2)cc1`: the Potency entry is “inactive”.

Turning to `O=C1C(c2[nH]c3ccccc3c2O)=Nc2ccccc21`, the Potency entry is “inactive”.

As to `CC1(C)OC2CO[C@]3(COS(N)(=O)=O)OC(C)(C)OC3C2O1` (stereo partly drawn), the Potency entry is “inactive”.

Consider `COc1cc2c(cc1OC)CC(=O)N(CCCN(C)C[C@H]1Cc3cc(OC)c(OC)cc31)CC2`, for which the Potency entry is “inactive”.

For `COc1cccc(-n2c(SCC(=O)NC3CCCCC3)nc3n[nH]c(C)c3c2=N)c1`, the Potency was 10 µM (active).

In the case of `O=C(O)CCC(=O)O`, the Potency entry is “inactive”.

Regarding `COc1cc(/C=C/C(=O)O)cc(S(=O)(=O)Nc2ccccc2SC)c1OC`, the Potency result is “inactive”.

In the case of `CCC[C@H]1C(=O)N2C(N(C)C)=Nc3ccc(C)cc3N2C1=O`, the Potency entry was “inactive”.

Take `CC(=O)OC[C@H]1O[C@@H](O[C@H]2[C@H](O)[C@@H](OC(=O)c3ccccc3C(=O)O)[C@H](O)O[C@@H]2COC(C)=O)[C@H](O)[C@@H](OC(=O)c2ccccc2C(=O)O)[C@@H]1O`: the Potency result is “inactive”.

Consider `Cc1ccccc1C(=O)N(Cc1ccc(N(C)C)cc1)CC1CCCO1` (stereo not drawn), for which the Potency entry is “inactive”.

Take `COc1cc(Cl)c(C)cc1Nc1nnc(-n2nc(C)cc2C)c2ccccc12`: the Potency result is “inactive”.

On to `O=C(OCc1ccccc1)c1ccc(O)cc1`, for which the Potency entry is “inactive”.

In the case of `COc1ccc(C2(C#N)CCC(C(=O)O)CC2)cc1OC1CCCC1` (stereo not drawn), the Potency result is “inactive”.

For the molecule `CCOc1ccc(N(CC)C(=O)c2cc3c(=O)oc4ccccc4c3s2)cc1`, the Potency entry is “inactive”.

Turning to `FC(F)(F)COc1nc(N2CCCCC2)nc(N2CCNCC2)n1`, the Potency result is “inactive”.

For the molecule `CO[C@H]1C[C@@H](O[C@@H]2[C@@H](C)O[C@@H](O[C@@H]3/C(C)=C/CC4C[C@@H](C[C@]5(C=C[C@@H](C)[C@H](C6CCCCC6)O5)O4)OC(=O)[C@@H]4C=C(C)[C@@H](O)[C@H]5OC/C(=C\C=C\[C@@H]3C)[C@]54O)C[C@H]2OC)O[C@@H](C)[C@@H]1O`, the Potency entry is “inactive”.

Regarding `Cc1ccc(Cn2c(CNC(=O)Cc3cccc(C)c3)nc3cccnc32)cc1`, the Potency entry is “inactive”.

As to `COc1ccc(N2CCN(c3cc(C)nc4nncn34)CC2)cc1`, the Potency result is “inactive”.

With `CCNCCC(=O)N1c2ccccc2Sc2ccc(NC(=O)OCC)cc21`, the Potency is 11.2 µM (active).

As for `CN1C(=O)C[C@H](c2ccccc2)C1=O`, the Potency result was “inactive”.

Take `C/C=C1\C2C=C(C)CC1(N)c1ccc(=O)[nH]c1C2` (stereo not drawn): the Potency entry is “inactive”.

On to `COc1ccc(C2/C(=C(/O)c3ccccc3)C(=O)C(=O)N2c2ncccn2)cc1OC` (stereo not drawn), for which the Potency was 8.91 µM (active).

With `O=S(=O)(/C=C/c1ccccc1)N1CCNCC1`, the Potency result is “inactive”.

Turning to `Cc1ccc(S(=O)(=O)N2CCc3cc(C(=O)Nc4ccc(Cl)cc4C)ccc32)cc1`, the Potency result is “inactive”.

Consider `CN1CC(O)c2cc(N=NC(N)=O)c(O)cc21` (stereo not drawn), for which the Potency entry is “inactive”.

On to `COc1ccc(OC)c(-n2c(=S)[nH]c3cc(C(=O)N4CCCCC4)ccc3c2=O)c1`, for which the Potency entry was “inactive”.

Turning to `C[N+](C)(CCOc1ccccc1)Cc1cccs1` (tested in a mixture with another compound), the Potency result was “inactive”.

As for `COc1ccc(CNC(=O)C(Cc2ccccc2)n2cccc2)cc1` (stereo not drawn), the Potency entry was “inactive”.

Take `CCCN(CCC)S(=O)(=O)c1ccc(C(=O)Nc2sc3c(c2C(=O)OC)CCN(CC)C3)cc1`: the Potency result is “inactive”.

As to `COC(=O)CCCCC1=CCC2C(=O)C=C(O)C2C1` (stereo not drawn), the Potency was 12.6 µM (active).

With `COCCCn1c(Cc2csc(Nc3cccc(Cl)c3)n2)nnc1SCC(=O)OC1CCCCC1`, the Potency is 12.6 µM (active).

In the case of `CCOC(=O)Nc1ccc2c(c1)N(C(=O)CCCl)c1ccccc1[S@]2=O`, the Potency entry was “inactive”.

Turning to `CCOC(=O)Nc1ccc2c(c1)N(C(=O)CN1CCN3CCCC3C1)c1ccccc1CC2` (stereo not drawn), the Potency entry was “inactive”.

As for `O=C(Cn1nc(C(=O)O)c2ccccc2c1=O)Nc1ccc(F)cc1`, the Potency result was “inactive”.

Consider `CCCCCCCCCc1ccc(OCCOCCOCCOCCOCCOCCOCCOCCOCCO)cc1`, for which the Potency result was “inactive”.

For `Oc1ccc(/C=N/Nc2ccc(C(F)(F)F)cn2)cc1O`, the Potency was 11.2 µM (active).

Consider `CCOC(=O)CSc1nc2c(c(=O)n(Cc3ccccc3Cl)c(=O)n2C)n1C`, for which the Potency is 7.94 µM (active).

As to `CCOc1ccc(-n2c(O)c(/C=N/Nc3nnc(C)c(=O)[nH]3)c3ccccc3c2=O)cc1`, the Potency was 10 µM (active).

As for `O=C(O)c1ccc2c(c1)N(Cc1ccc(F)cc1)C(=O)c1ccccc1S2=O` (stereo not drawn), the Potency result is “inactive”.

Turning to `Cn1c(SCC(=O)N/N=C/c2ccc(O)c(O)c2)nc2ccccc21`, the Potency was 17.8 µM (active).

Consider `CCOc1ccc(NS(=O)(=O)c2ccc(N)cc2)nn1`, for which the Potency result was “inactive”.

Take `O=C(O)CCCCC(=O)O`: the Potency result was “inactive”.

`Cc1ccc(NC(=O)Cn2sc3ccccc3c2=O)cc1`: the Potency was 7.08 µM (active).

Regarding `Cc1cccc(CCNC(=O)c2ccc3c(c2)nc2n3CCC(C)C2)c1` (stereo not drawn), the Potency entry was “inactive”.

For the molecule `CN(N)c1nc(N2CCCC2)nc(N2CCCC2)n1`, the Potency was 14.1 µM (active).

As for `CCOC(=O)C1=CCC2C(=O)N(Cc3ccccc3)C(=O)C12` (stereo not drawn), the Potency result is “inactive”.

In the case of `COc1ccc(NC(=O)c2sc3nc[nH]c(=O)c3c2C)cc1`, the Potency entry was “inactive”.

Regarding `CCOC(=O)c1ccccc1NC(=O)CCc1c(C)nc2c(c1C)c(=O)n(C)c(=O)n2C`, the Potency entry was “inactive”.

Turning to `COc1ccc(C2=NOC3(CC(=O)N(c4ccc(Cl)cc4)C3=O)C2)c(OC)c1` (stereo not drawn), the Potency entry was “inactive”.

The values above are taken from PubChem BioAssay AID624170 (National Center for Advancing Translational Sciences (NCATS), 2012).
